# From ChEMBL document CHEMBL3433997, “St. Jude Leishmania screening dataset” (2016)
# Legend:
# Assay type in all cases: functional
# [1] = target: Solute carrier family 2, facilitated glucose transporter member 1 (Homo sapiens) (UniProt P11166); test: ST_JUDE_LEISH: Cytotoxicity at 2uM final concentration against transgenic Leishmania Mexicana promastigotes LmGLUT1 that are glucose transport deficient and complemented with the human glucose transporter GLUT1. Activity is measured by DNA content using SYBR green in vitro
# [2] = target: Hexose transporter 1 (Plasmodium falciparum) (UniProt O97467); test: ST_JUDE_LEISH: Cytotoxicity at 2uM final concentration against transgenic Leishmania Mexicana promastigotes LmPfHT that are glucose transport deficient and complemented with the Plasmodium falciparum hexose transporter. Activity is measured by DNA content using SYBR green in vitro
# [3] = target: Glucose transporter (Leishmania mexicana) (UniProt O61059); test: ST_JUDE_LEISH: Cytotoxicity at 2uM final concentration against transgenic Leishmania Mexicana promastigotes LmGT2 that are glucose transport deficient and complemented with the L. Mexicana glucose transporter 2. Activity is measured by DNA content using SYBR green in vitro
# Solute carrier family 2, facilitated glucose transporter member 1 (Homo sapiens), sequence (P11166 whole entry): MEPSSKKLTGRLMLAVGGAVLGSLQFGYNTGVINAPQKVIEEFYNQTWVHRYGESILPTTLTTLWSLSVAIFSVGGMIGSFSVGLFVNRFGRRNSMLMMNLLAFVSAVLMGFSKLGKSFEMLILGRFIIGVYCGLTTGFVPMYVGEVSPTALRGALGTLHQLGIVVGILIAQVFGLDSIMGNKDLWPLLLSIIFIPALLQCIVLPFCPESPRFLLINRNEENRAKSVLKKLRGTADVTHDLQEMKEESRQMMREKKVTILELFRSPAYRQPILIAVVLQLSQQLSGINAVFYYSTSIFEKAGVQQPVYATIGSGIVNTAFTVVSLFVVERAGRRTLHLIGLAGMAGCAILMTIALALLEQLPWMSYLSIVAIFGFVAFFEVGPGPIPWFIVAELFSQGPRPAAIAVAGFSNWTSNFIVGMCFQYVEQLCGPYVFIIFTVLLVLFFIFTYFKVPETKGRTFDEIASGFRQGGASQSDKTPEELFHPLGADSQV
Structure (SMILES),inhibition [1],inhibition [2],inhibition [3]
Cc1noc(C)c1-c1ccc2c(Nc3ccccc3N3CCOCC3)c(C(=O)NCc3ccccc3)cnc2c1,8.19%,5.91%,1.84%
Cc1ccc(NC(=O)Nc2ccccc2F)cc1-c1ccc(C(=O)Nc2ccncc2)cc1,1.42%,1.06%,0.59%
CC1(C)NC(N)=NC(=N)N1OCCOc1ccc2ccccc2c1,0.95%,-0.86%,1.3%
O=C(Nc1ccc(OC2CCN(Cc3ccccc3)C2)c(Cl)c1)c1ccco1 (centres undefined),5.7%,6.46%,4.97%
Cc1cc(=O)[nH]c(-n2nc(C)cc2NC(=O)C2(c3ccc(Cl)cc3)CCCC2)n1,61.6%,66.3%,53.5%
Cc1ccc(CNC(=O)[C@H](Cc2ccccc2)Nc2cc(C)nc(NCC3CCCCC3)n2)cc1,3.25%,4.57%,0.14%
COCCOc1cccc(CN2CCC(c3cc4nc(C)cc(C(F)(F)F)n4n3)C2)c1 (centres undefined),-2.12%,4.65%,0.83%
CC(=NNC(S)=NC(c1ccccc1)c1ccccc1)c1ccccn1,61%,58.8%,32%
CCN(CC)S(=O)(=O)c1ccc(CCOCCCCCNCC(O)c2cc(Cl)c(N)c(Cl)c2)s1 (centres undefined),2.8%,-2.21%,1.26%
O=C(/C=C/c1ccc(Cl)c(Cl)c1)NCCCCCN1CCC(C(=O)Nc2ccc(Cl)cc2)CC1,1.92%,0.72%,2.78%
CCc1sc(N2CCN(C)CC2)nc1C(=O)NCCc1ccc(Cl)c(Cl)c1,4.62%,3.9%,3.6%
CC(C)c1ccc(NC(=O)Nc2ccc(Cn3ncc(N4CCCNCC4)c(Cl)c3=O)cc2)cc1,1.52%,1.29%,-0.56%
CCc1cccc(OCC2CCCN(c3ccc(C(=O)NC4CC4)cn3)C2)c1 (centres undefined),4.71%,3.55%,3.3%
Cc1ccc(NC(=O)Nc2ccc(Cl)cc2)cc1-c1cccc(C(=O)Nc2ccc(F)cc2)c1,-1.9%,2.5%,5.14%
Cn1cc(-c2ccnc3[nH]c(-c4cccc(CNC5CCC(O)CC5)c4)cc23)cn1 (centres undefined),0.39%,1.89%,3.37%
CN(C)c1cc(NC(=O)Nc2ccc(SC(F)(F)F)cc2)c2ccccc2n1,-0.23%,0.11%,0.58%
CC1CC(C)CN(CC(O)CNC(=O)Nc2ccc(Br)cc2)C1 (centres undefined),6.62%,5.27%,3.33%

Structure (SMILES),inhibition [1],inhibition [2],inhibition [3]
COc1cccc(C(O)CNc2ccnc(Nc3cccc(-c4csc(C)n4)c3)n2)c1 (centres undefined),1.26%,-0.04%,1.05%
Fc1ccc2[nH]c(-c3ccc(-c4ccc(CN5CCN(CCN6CCOCC6)CC5)cc4)cc3)nc2c1,5.88%,4.38%,1.45%
Cn1c(NC(=O)CCCCCNC(=O)c2ccc(O)c(-c3ccc(Cl)c(Cl)c3)c2)nc2ccccc21,1.81%,1.73%,2%
Oc1ccc(CCCNc2nc(NCc3ccccc3-c3ccccc3)nc(N3CCNCC3)n2)cc1,-0.81%,-2.76%,1.36%
Cc1cc(NCCC(=O)Nc2ccccc2)nc(NCC2CCCCC2)n1,5.97%,3.39%,3.6%
COc1c(C2CCN(CCCCNC(=O)c3ccc(-c4ccc(C(F)(F)F)cc4)c(C(=O)OC(C)C)c3)CC2)ccc2c1CCCC2,1.36%,1.79%,0.91%
COc1ccc(-c2c(-c3ccc(OCc4ccccc4)cc3O)n[nH]c2C(F)(F)F)cc1,3.36%,1.26%,1.92%
CN(c1ccc(NC(=O)Nc2cc(C(C)(C)C)on2)cc1)c1ccnc(NCCN2CCOCC2)n1,32.3%,57.4%,5.4%
Cc1cccc2nc(-c3cccc(-c4ccc(NC(=O)c5ccc(=O)[nH]n5)cc4)c3)[nH]c12,3.76%,3.2%,1.44%
Cc1cc(Br)cnc1CCCCNC1=NC(=O)CN1C,0.57%,-0.02%,0.12%
O=C(/C=C/c1ccc(Cl)c(Cl)c1)N1CCC(NCc2ccc3[nH]ccc3c2)CC1,4.05%,4.06%,0.76%
Cc1ccc(Cn2c(N3CCC(C(=O)NCc4cccs4)CC3)nc3ccccc32)cc1,1.76%,2.67%,7.85%
O=C(CC(=O)C(F)(F)F)c1ccc2c(c1)OCO2,1.45%,1.74%,2.14%
CC(C)c1ccc(N(CC(=O)N/N=C/c2ccc(C(F)(F)F)cc2)S(=O)(=O)c2ccc(C(F)(F)F)cc2)cc1,4.88%,2.56%,3.25%
CN1CCC(NCc2ccc(-c3ccc(S(=O)(=O)NCc4ccccc4)s3)cc2)CC1,6.58%,6.78%,4.55%
Fc1cccc(Cl)c1-c1nc(NCCC(c2ccccc2)c2ccccc2)no1,-0.45%,0.05%,1.11%
